Laboratory results: ChEMBL document CHEMBL1961873, “Compounds: GSK PKIS; Assays: Nanosyn kinase panel” (2012)

Experiments:
[1] = target: Platelet-derived growth factor receptor beta (Homo sapiens) (UniProt P09619); settings: at 1 µM;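 note: each value is a mean percent inhibition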
[2] = target: Tyrosine-protein kinase FRK (Homo sapiens) (UniProt P42685); settings: at 0.1 µM
[3] = target: Tyrosine-protein kinase FRK (Homo sapiens) (UniProt P42685); settings: at 1 µM
[4] = target: Protein-tyrosine kinase 2-beta (Homo sapiens) (UniProt Q14289); settings: at 0.1 µM
Chain of Protein-tyrosine kinase 2-beta (Homo sapiens) (Q14289 whole entry, looked up): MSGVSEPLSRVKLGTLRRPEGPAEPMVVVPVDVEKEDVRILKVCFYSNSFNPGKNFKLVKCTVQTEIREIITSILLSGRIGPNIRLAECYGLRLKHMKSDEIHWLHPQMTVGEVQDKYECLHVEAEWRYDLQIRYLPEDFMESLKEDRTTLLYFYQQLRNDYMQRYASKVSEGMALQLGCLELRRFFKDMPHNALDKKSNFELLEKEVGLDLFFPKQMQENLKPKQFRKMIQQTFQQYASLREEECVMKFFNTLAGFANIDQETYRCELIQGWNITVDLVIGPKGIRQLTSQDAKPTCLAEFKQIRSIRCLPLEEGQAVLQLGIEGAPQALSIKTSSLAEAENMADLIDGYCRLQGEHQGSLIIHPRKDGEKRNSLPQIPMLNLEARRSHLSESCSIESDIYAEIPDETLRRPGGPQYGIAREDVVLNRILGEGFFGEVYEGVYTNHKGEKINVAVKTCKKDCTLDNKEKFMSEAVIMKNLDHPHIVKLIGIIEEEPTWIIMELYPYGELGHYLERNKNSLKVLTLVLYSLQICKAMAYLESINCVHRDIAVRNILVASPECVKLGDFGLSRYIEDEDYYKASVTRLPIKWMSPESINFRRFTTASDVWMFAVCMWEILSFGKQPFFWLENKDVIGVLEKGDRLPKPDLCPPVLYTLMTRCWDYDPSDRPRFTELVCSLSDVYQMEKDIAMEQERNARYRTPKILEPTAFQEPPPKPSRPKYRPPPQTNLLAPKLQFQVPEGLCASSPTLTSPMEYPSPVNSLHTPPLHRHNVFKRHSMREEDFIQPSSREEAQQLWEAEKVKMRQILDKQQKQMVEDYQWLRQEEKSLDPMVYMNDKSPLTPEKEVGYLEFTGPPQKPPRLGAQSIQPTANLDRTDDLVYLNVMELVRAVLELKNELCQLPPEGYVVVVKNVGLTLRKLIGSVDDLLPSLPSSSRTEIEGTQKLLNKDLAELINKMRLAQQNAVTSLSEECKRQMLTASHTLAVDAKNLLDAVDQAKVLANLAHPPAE

[5] = target: Protein-tyrosine kinase 2-beta (Homo sapiens) (UniProt Q14289); settings: at 1 µM
[6] = target: Proto-oncogene tyrosine-protein kinase receptor Ret (Homo sapiens) (UniProt P07949); settings: at 0.1 µM
Chain of Proto-oncogene tyrosine-protein kinase receptor Ret (Homo sapiens) (P07949 whole entry): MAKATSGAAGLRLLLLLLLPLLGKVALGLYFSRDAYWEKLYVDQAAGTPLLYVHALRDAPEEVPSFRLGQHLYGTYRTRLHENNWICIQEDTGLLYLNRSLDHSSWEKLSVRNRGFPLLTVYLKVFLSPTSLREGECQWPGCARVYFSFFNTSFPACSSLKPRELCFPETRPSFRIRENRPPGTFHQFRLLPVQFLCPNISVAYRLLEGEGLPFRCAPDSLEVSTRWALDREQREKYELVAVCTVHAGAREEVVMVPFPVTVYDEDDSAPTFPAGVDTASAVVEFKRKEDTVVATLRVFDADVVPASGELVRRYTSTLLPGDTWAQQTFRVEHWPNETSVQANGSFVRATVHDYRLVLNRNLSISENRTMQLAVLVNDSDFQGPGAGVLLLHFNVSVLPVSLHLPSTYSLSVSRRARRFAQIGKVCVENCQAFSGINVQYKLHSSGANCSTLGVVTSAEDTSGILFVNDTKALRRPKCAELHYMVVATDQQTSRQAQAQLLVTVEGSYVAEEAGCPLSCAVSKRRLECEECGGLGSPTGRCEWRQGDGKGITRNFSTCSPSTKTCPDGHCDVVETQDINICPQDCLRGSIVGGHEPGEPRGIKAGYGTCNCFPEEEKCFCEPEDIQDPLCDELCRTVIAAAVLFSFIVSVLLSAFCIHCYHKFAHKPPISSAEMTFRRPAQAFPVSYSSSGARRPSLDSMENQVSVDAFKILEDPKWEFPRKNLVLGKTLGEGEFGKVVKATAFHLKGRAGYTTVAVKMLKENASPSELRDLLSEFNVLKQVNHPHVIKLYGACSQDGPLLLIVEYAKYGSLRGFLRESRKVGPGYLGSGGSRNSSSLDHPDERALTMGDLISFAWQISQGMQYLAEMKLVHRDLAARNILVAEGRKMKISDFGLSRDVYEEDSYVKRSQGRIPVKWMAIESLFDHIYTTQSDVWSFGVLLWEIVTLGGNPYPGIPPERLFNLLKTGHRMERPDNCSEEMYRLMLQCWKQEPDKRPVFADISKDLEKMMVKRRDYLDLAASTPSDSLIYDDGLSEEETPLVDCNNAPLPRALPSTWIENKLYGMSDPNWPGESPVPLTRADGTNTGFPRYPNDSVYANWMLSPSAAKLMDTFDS

[7] = target: Proto-oncogene tyrosine-protein kinase receptor Ret (Homo sapiens) (UniProt P07949); settings: at 1 µM
[8] = tested on: Proto-oncogene tyrosine-protein kinase receptor Ret (Homo sapiens), P07949 [V804L]; settings: at 0.1 µM
Chain of Proto-oncogene tyrosine-protein kinase receptor Ret (Homo sapiens), P07949 [V804L] (P07949 whole entry V804L): as the sequence (P07949 whole entry) above, with V804L counted along it

[9] = tested on: Proto-oncogene tyrosine-protein kinase receptor Ret (Homo sapiens), P07949 [V804L]; settings: at 1 µM
[10] = tested on: Proto-oncogene tyrosine-protein kinase receptor Ret (Homo sapiens), P07949 [Y791F]; settings: at 0.1 µM
Chain of Proto-oncogene tyrosine-protein kinase receptor Ret (Homo sapiens), P07949 [Y791F] (P07949 whole entry Y791F): as the sequence (P07949 whole entry) above, with Y791F counted along it

[11] = tested on: Proto-oncogene tyrosine-protein kinase receptor Ret (Homo sapiens), P07949 [Y791F]; settings: at 1 µM
[12] = target: Macrophage-stimulating protein receptor (Homo sapiens) (UniProt Q04912); settings: at 0.1 µM
[13] = target: Macrophage-stimulating protein receptor (Homo sapiens) (UniProt Q04912); settings: at 1 µM
[14] = target: Proto-oncogene tyrosine-protein kinase ROS (Homo sapiens) (UniProt P08922); settings: at 0.1 µM
[15] = target: Proto-oncogene tyrosine-protein kinase ROS (Homo sapiens) (UniProt P08922); settings: at 1 µM
[16] = target: Proto-oncogene tyrosine-protein kinase Src (Homo sapiens) (UniProt P12931); settings: at 0.1 µM
Chain of Proto-oncogene tyrosine-protein kinase Src (Homo sapiens) (P12931 2-536 limits assumed): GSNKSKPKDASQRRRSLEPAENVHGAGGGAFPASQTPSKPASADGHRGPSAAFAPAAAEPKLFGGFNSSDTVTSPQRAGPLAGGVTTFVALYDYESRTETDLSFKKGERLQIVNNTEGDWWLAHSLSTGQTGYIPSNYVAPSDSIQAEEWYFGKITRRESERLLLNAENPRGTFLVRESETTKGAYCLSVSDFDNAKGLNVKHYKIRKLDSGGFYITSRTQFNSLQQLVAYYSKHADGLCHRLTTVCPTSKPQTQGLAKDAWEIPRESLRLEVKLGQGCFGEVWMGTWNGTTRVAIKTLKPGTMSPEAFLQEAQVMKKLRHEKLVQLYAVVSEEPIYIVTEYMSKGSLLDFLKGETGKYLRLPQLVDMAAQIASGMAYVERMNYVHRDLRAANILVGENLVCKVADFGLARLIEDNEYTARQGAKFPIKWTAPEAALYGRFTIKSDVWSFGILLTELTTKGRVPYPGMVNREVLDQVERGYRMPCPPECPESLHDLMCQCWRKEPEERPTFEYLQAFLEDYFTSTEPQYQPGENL

[17] = target: Proto-oncogene tyrosine-protein kinase Src (Homo sapiens) (UniProt P12931); settings: at 1 µM
[18] = target: Tyrosine-protein kinase Srms (Homo sapiens) (UniProt Q9H3Y6); settings: at 0.1 µM
Chain of Tyrosine-protein kinase Srms (Homo sapiens) (Q9H3Y6 whole entry): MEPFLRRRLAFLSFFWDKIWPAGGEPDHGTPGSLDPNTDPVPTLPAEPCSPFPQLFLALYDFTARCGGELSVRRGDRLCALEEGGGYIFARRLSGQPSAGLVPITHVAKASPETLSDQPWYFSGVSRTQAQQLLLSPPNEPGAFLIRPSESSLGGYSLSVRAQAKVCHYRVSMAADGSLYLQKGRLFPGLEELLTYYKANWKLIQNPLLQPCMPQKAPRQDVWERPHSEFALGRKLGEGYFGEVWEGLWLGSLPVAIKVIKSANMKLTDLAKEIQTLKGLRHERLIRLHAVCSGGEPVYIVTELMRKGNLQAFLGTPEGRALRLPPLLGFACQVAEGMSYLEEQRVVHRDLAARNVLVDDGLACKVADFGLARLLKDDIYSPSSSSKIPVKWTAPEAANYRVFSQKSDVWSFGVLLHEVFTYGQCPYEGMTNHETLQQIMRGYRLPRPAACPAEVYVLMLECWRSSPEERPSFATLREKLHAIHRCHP

[19] = target: Tyrosine-protein kinase Srms (Homo sapiens) (UniProt Q9H3Y6); settings: at 1 µM
[20] = target: Tyrosine-protein kinase SYK (Homo sapiens) (UniProt P43405); settings: at 0.1 µM;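 note: reported percentages are mean inhibition values for SYK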

Chain of Tyrosine-protein kinase FRK (Homo sapiens) (P42685 whole entry): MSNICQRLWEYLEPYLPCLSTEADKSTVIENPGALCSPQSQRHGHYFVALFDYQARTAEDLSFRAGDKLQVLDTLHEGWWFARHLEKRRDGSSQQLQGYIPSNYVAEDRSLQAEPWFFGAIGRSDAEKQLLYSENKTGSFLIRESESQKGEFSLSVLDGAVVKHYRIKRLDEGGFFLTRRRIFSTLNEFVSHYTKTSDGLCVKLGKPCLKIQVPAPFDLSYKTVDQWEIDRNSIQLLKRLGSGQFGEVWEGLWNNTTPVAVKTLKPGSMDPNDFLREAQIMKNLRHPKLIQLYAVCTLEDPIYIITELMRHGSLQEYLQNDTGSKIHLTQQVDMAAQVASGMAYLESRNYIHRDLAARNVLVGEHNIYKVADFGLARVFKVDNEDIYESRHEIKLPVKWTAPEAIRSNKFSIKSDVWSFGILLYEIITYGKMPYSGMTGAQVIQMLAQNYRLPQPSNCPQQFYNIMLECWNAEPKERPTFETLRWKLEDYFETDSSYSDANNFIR
Chain of Platelet-derived growth factor receptor beta (Homo sapiens) (P09619 whole entry): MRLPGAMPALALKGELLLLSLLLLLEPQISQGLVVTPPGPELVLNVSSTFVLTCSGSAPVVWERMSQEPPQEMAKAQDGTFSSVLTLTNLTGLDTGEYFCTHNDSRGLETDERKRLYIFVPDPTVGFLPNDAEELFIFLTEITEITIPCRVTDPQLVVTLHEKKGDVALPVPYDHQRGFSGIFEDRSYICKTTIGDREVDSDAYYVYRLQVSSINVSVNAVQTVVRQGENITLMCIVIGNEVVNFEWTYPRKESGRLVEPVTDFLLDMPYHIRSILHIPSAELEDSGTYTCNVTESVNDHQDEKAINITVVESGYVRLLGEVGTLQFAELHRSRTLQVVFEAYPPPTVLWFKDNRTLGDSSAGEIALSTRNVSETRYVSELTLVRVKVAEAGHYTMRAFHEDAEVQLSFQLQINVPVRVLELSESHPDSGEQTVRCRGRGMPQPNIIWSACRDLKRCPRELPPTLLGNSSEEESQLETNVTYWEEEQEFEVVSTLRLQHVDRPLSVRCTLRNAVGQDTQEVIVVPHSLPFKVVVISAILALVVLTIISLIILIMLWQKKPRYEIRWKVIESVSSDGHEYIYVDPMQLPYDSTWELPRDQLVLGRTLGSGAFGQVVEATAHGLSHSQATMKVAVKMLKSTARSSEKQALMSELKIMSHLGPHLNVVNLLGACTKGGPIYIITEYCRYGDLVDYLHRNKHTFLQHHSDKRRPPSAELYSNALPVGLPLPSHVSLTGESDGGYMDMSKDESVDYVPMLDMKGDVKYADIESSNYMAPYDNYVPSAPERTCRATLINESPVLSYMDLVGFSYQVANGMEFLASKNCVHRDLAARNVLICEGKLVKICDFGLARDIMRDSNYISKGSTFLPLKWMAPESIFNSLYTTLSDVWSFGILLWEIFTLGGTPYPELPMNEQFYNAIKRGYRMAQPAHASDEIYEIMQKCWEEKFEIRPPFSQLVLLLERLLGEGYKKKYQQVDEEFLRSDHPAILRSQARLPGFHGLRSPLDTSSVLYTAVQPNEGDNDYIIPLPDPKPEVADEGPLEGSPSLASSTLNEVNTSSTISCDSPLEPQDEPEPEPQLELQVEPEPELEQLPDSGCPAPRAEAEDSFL

## Fc1ccc(-c2cc(-c3c[nH]nc3-c3ccccn3)ccn2)cc1
[1]
  inhibition: 11.8%
[2]
  inhibition: 2.82%
[3]
  inhibition: 1.26%
[4]
  inhibition: 7.36%
[5]
  inhibition: 19.4%
[6]
  inhibition: 5.13%
[7]
  inhibition: 2.43%
[8]
  inhibition: 2.33%
[9]
  inhibition: 8.21%
[10]
  inhibition: 3.92%
[11]
  inhibition: 13.8%
[12]
  inhibition: 4.71%
[13]
  inhibition: 8.86%
[14]
  inhibition: 6.8%
[15]
  inhibition: 8.14%
[16]
  inhibition: 0.27%
[17]
  inhibition: 9%
[18]
  inhibition: -0.96%
[19]
  inhibition: -1.26%
[20]
  inhibition: 0.3%

## Nc1ncc(-c2cccc(S(N)(=O)=O)c2)c2scc(-c3ccc(F)c(Cl)c3)c12
[1]
  inhibition: 53.4%
[2]
  inhibition: 2.22%
[3]
  inhibition: 14.2%
[4]
  inhibition: 2.23%
[5]
  inhibition: 20.8%
[6]
  inhibition: 11.8%
[7]
  inhibition: 49%
[8]
  inhibition: 5.58%
[9]
  inhibition: 7.48%
[10]
  inhibition: 12.4%
[11]
  inhibition: 50.2%
[12]
  inhibition: 1.48%
[13]
  inhibition: 15.8%
[14]
  inhibition: -0.54%
[15]
  inhibition: 6.78%
[16]
  inhibition: 19.6%
[17]
  inhibition: 57.1%
[18]
  inhibition: -1.03%
[19]
  inhibition: 6.75%
[20]
  inhibition: 0.28%

## CC(=O)NCc1cccc(C#Cc2cncnc2Nc2ccc(OCc3cccc(F)c3)c(Cl)c2)c1
[1]
  inhibition: 6.15%
[2]
  inhibition: 1.61%
[3]
  inhibition: 1.03%
[4]
  inhibition: 3.96%
[5]
  inhibition: 0.92%
[6]
  inhibition: 3.99%
[7]
  inhibition: 20.2%
[8]
  inhibition: 2.58%
[9]
  inhibition: 6.73%
[10]
  inhibition: 1.6%
[11]
  inhibition: 3.42%
[12]
  inhibition: 5.44%
[13]
  inhibition: 5.62%
[14]
  inhibition: 3.92%
[15]
  inhibition: 4.54%
[16]
  inhibition: 0.53%
[17]
  inhibition: 2.01%
[18]
  inhibition: 0.33%
[19]
  inhibition: -1.05%
[20]
  inhibition: -2.37%

## CCn1c(-c2nonc2N)nc2cnc(Oc3cccc(NC(=O)c4ccc(N(C)C)cc4)c3)cc21
[1]
  inhibition: 6.43%
[2]
  inhibition: 1.12%
[3]
  inhibition: 0.64%
[4]
  inhibition: 1.13%
[5]
  inhibition: 3.58%
[6]
  inhibition: 3.06%
[7]
  inhibition: 4.26%
[8]
  inhibition: 3.42%
[9]
  inhibition: 6.51%
[10]
  inhibition: 3.78%
[11]
  inhibition: 1.39%
[12]
  inhibition: 1.95%
[13]
  inhibition: 1.27%
[14]
  inhibition: 2.49%
[15]
  inhibition: 3.39%
[16]
  inhibition: 3.64%
[17]
  inhibition: 1.89%
[18]
  inhibition: -0.5%
[19]
  inhibition: 6.2%
[20]
  inhibition: -1.42%

## CCN1CCC(CC(=O)Nc2n[nH]c3nnc(-c4cccc(F)c4F)cc23)CC1
[1]
  inhibition: 5.87%
[2]
  inhibition: 0.59%
[3]
  inhibition: -2.06%
[4]
  inhibition: 2.01%
[5]
  inhibition: 2.8%
[6]
  inhibition: 3.04%
[7]
  inhibition: 1.36%
[8]
  inhibition: 3.31%
[9]
  inhibition: 3.73%
[10]
  inhibition: 4.22%
[11]
  inhibition: 6.9%
[12]
  inhibition: -3.31%
[13]
  inhibition: 1.81%
[14]
  inhibition: 1.13%
[15]
  inhibition: 3.93%
[16]
  inhibition: 5.1%
[17]
  inhibition: 0.53%
[18]
  inhibition: -0.09%
[19]
  inhibition: 0.68%
[20]
  inhibition: -0.02%

## CCn1cc(-c2ccnc3[nH]ccc23)c(-c2cccc(NC(=O)Nc3ccc(OCc4ccccc4)cc3)c2)n1
[1]
  inhibition: 3.09%
[2]
  inhibition: 1.32%
[3]
  inhibition: 1.39%
[4]
  inhibition: 3.44%
[5]
  inhibition: 3.88%
[6]
  inhibition: 0.08%
[7]
  inhibition: 0.88%
[8]
  inhibition: 0.99%
[9]
  inhibition: 0.01%
[10]
  inhibition: 2.29%
[11]
  inhibition: 11.9%
[12]
  inhibition: -0.2%
[13]
  inhibition: 23.8%
[14]
  inhibition: 1.33%
[15]
  inhibition: 0.45%
[16]
  inhibition: 1.17%
[17]
  inhibition: 6.43%
[18]
  inhibition: -1.11%
[19]
  inhibition: -1.61%
[20]
  inhibition: -1.9%

## c1ccc(-c2nc3n(c2-c2ccc4c(c2)OCO4)CCC3)nc1
[1]
  inhibition: 4.62%
[2]
  inhibition: 0.91%
[3]
  inhibition: 0.2%
[4]
  inhibition: 5.1%
[5]
  inhibition: 6.96%
[6]
  inhibition: 2.81%
[7]
  inhibition: 4.44%
[8]
  inhibition: 1.37%
[9]
  inhibition: 1.16%
[10]
  inhibition: 2.63%
[11]
  inhibition: 1.82%
[12]
  inhibition: 0.69%
[13]
  inhibition: 1.59%
[14]
  inhibition: 4.52%
[15]
  inhibition: 4.91%
[16]
  inhibition: -7.85%
[17]
  inhibition: 2.73%
[18]
  inhibition: -0.53%
[19]
  inhibition: -1.55%
[20]
  inhibition: -1.33%

## FC(F)(F)c1cccc(-c2nn3ncccc3c2-c2ccnc(Nc3ccc4c(c3)OCCO4)n2)c1
[1]
  inhibition: 14.4%
[2]
  inhibition: 0.89%
[3]
  inhibition: 5.26%
[4]
  inhibition: -0.64%
[5]
  inhibition: 13.1%
[6]
  inhibition: 7.52%
[7]
  inhibition: 31.8%
[8]
  inhibition: 4.11%
[9]
  inhibition: 2.86%
[10]
  inhibition: 7.75%
[11]
  inhibition: 22.1%
[12]
  inhibition: 5.16%
[13]
  inhibition: 4.5%
[14]
  inhibition: 1.05%
[15]
  inhibition: 4.18%
[16]
  inhibition: 12.8%
[17]
  inhibition: 47.9%
[18]
  inhibition: 0.82%
[19]
  inhibition: 2.59%
[20]
  inhibition: 0.9%

## N#Cc1c(NC(=O)CN2CCOCC2)sc2c1CCCC2
[1]
  inhibition: 8.2%
[2]
  inhibition: 2.9%
[3]
  inhibition: 1.5%
[4]
  inhibition: 9.37%
[5]
  inhibition: 14.3%
[6]
  inhibition: 4.27%
[7]
  inhibition: 7.18%
[8]
  inhibition: 1.54%
[9]
  inhibition: 8.77%
[10]
  inhibition: 5.41%
[11]
  inhibition: 8.63%
[12]
  inhibition: -0.19%
[13]
  inhibition: 6.37%
[14]
  inhibition: 6.7%
[15]
  inhibition: 13%
[16]
  inhibition: -1.56%
[17]
  inhibition: 7.9%
[18]
  inhibition: -1.35%
[19]
  inhibition: 0.73%
[20]
  inhibition: -0.42%

## COc1ccc(-c2cc(-c3c[nH]nc3-c3ccccn3)ccn2)cc1
[1]
  inhibition: 31.9%
[2]
  inhibition: 3.08%
[3]
  inhibition: 2.92%
[4]
  inhibition: 7.68%
[5]
  inhibition: 13.9%
[6]
  inhibition: 5.33%
[7]
  inhibition: 5.9%
[8]
  inhibition: 4.29%
[9]
  inhibition: 5.73%
[10]
  inhibition: 6.24%
[11]
  inhibition: 17.4%
[12]
  inhibition: 2.4%
[13]
  inhibition: 21.3%
[14]
  inhibition: 3.05%
[15]
  inhibition: 8.62%
[16]
  inhibition: 0.76%
[17]
  inhibition: 11.1%
[18]
  inhibition: -2.06%
[19]
  inhibition: 0.71%
[20]
  inhibition: -6.85%

## COC(=O)Nc1nc2ccc(Oc3ccc(NC(=O)Nc4cccc(Cl)c4)cc3)cc2[nH]1
[1]
  inhibition: 28.7%
[2]
  inhibition: 0.45%
[3]
  inhibition: 0.48%
[4]
  inhibition: 0.45%
[5]
  inhibition: 5.25%
[6]
  inhibition: 52.1%
[7]
  inhibition: 74.4%
[8]
  inhibition: 23.8%
[9]
  inhibition: 54.8%
[10]
  inhibition: 45.5%
[11]
  inhibition: 79.7%
[12]
  inhibition: 2.59%
[13]
  inhibition: 6.24%
[14]
  inhibition: 1.51%
[15]
  inhibition: 2.59%
[16]
  inhibition: 4.21%
[17]
  inhibition: 1.43%
[18]
  inhibition: -2.84%
[19]
  inhibition: -1.42%
[20]
  inhibition: 0.41%

## COc1ccc(-c2cc3c(N)ncnc3o2)cc1
[1]
  inhibition: 11.2%
[2]
  inhibition: 0.49%
[3]
  inhibition: 0.16%
[4]
  inhibition: -4.88%
[5]
  inhibition: 8.21%
[6]
  inhibition: -1.19%
[7]
  inhibition: 0.94%
[8]
  inhibition: 0.48%
[9]
  inhibition: 2.98%
[10]
  inhibition: 2.13%
[11]
  inhibition: 4.56%
[12]
  inhibition: -4.17%
[13]
  inhibition: -1.06%
[14]
  inhibition: 2.19%
[15]
  inhibition: 4.11%
[16]
  inhibition: -1.14%
[17]
  inhibition: 7.59%
[18]
  inhibition: 1.52%
[19]
  inhibition: 3.06%
[20]
  inhibition: 0.62%

## O=S(=O)(CCNCc1ccc(-c2ccc3ncnc(Nc4ccc(OCc5cccc(F)c5)c(Cl)c4)c3c2)o1)c1ccccc1
[1]
  inhibition: 12.2%
[2]
  inhibition: 4.29%
[3]
  inhibition: 3.5%
[4]
  inhibition: 5.1%
[5]
  inhibition: 12.9%
[6]
  inhibition: 6.34%
[7]
  inhibition: 3.04%
[8]
  inhibition: 7.31%
[9]
  inhibition: 9.24%
[10]
  inhibition: 10.8%
[11]
  inhibition: 15.4%
[12]
  inhibition: 1.71%
[13]
  inhibition: 2.9%
[14]
  inhibition: 4.44%
[15]
  inhibition: 6.24%
[16]
  inhibition: 9.13%
[17]
  inhibition: 8.52%
[18]
  inhibition: -1.84%
[19]
  inhibition: -3.16%
[20]
  inhibition: -4.56%

## CCN(CC)S(=O)(=O)c1ccc(OC)c(Nc2ncc(-c3ccccc3)o2)c1
[1]
  inhibition: 63.8%
[2]
  inhibition: 1.39%
[3]
  inhibition: 9.88%
[4]
  inhibition: -0.93%
[5]
  inhibition: 16.5%
[6]
  inhibition: 9.2%
[7]
  inhibition: 36.2%
[8]
  inhibition: 3.84%
[9]
  inhibition: 21.3%
[10]
  inhibition: 5.14%
[11]
  inhibition: 35.7%
[12]
  inhibition: 4%
[13]
  inhibition: -1.9%
[14]
  inhibition: 1.91%
[15]
  inhibition: 19%
[16]
  inhibition: 9.87%
[17]
  inhibition: 56.4%
[18]
  inhibition: 1.97%
[19]
  inhibition: 3.53%
[20]
  inhibition: 0.84%

## Fc1ccc(-c2nn3ncccc3c2-c2ccnc(Nc3ccc4c(c3)OCCO4)n2)cc1
[1]
  inhibition: 69.7%
[2]
  inhibition: 5.64%
[3]
  inhibition: 25.4%
[4]
  inhibition: 16.4%
[5]
  inhibition: 44%
[6]
  inhibition: 23.5%
[7]
  inhibition: 64.9%
[8]
  inhibition: 4.29%
[9]
  inhibition: 4.6%
[10]
  inhibition: 30.8%
[11]
  inhibition: 65.8%
[12]
  inhibition: -2.95%
[13]
  inhibition: 4.64%
[14]
  inhibition: 4.11%
[15]
  inhibition: 10.9%
[16]
  inhibition: 40.2%
[17]
  inhibition: 83.9%
[18]
  inhibition: -0.06%
[19]
  inhibition: 9.83%
[20]
  inhibition: -5.37%
